From PubChem BioAssay (NCATS) come the findings set out here.

Each structure is given as a SMILES string. “And” between values parts separate entries of the source, which are not always exact repeats. Equal entries are not always repeated. Records with an inconclusive call do not appear. Unmarked numbers belong to inactive results. The source made the active and inactive calls. Unless noted, the call rests on the fitted dose curve; in most records, active means well fitted curve in the direction sought with a large enough effect; inconclusive means small, poorly fitted or top-dose-only effect, or another doubt; inactive means no such curve, though single readings can be large; an effect the other way counts as inactive or inconclusive.

Assay [1] can be described thus: qHTS Assay for Identifying Gametocytocidal Compounds (AID 743244).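 Further: on the % scale 0 is the no-effect control and ±100 the full control effect; actives lower the fluorescent signal which means gametocytes are killed.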 Particulars: P. falciparum 3D7 stage III-V gametocytes, alamarBlue, 72 h; max response: stronger effect = lower value. The essentials:
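3D7 gametocytes, stages III–V, 20,000/well; cpd 72 h, 37 °C/5% CO2; + alamarBlue 24 h; fluor. Ex 525/Em 598.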
For orientation: qHTS replaces the single test concentration by a dilution series.

The nature of assay [2]: qHTS assay for measurement of the activity of small molecule inhibitors on Zika virus induced Caspase-3 activity in human iPSC derived neural progenitor cells (hNPCs) (AID 1224857). Further: % of control where 0% means no effect; nearly all actives have a fitted effect of over 65% in size. The essentials: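 Cells were plated at 350 per well and grown 16 to 20 hours. Compound pretreatment lasted one hour, after which ZIKV (2 FFU/cell) was added for 6 hours. Percent inhibition was normalized between uninfected and infected controls.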

Assay [3] can be described thus: qHTS assay for small molecule agonists of the antioxidant response element (ARE) signaling pathway measured by Nrf2-dependant transcriptional activity (AID 720636; active means well fitted curve in the direction sought with a large enough effect in the repeat runs; an effect the other way counts as inactive or inconclusive;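 further: HepG2 cells with an ARE-driven luciferase reporter; % of control where 0% means no effect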). The essentials:
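Nrf2-dependent transcription is measured in ARE-luc HepG2 cells: compound is applied for 16 hr at 37 C after a 6 hr attachment period, and luciferase activity is quantified by luminescence using ONE-Glo.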

Assay [4] is described as follows: qHTS assay for small molecule agonists of the antioxidant response element (ARE) signaling pathway measured by Nrf2-dependant transcriptional activity - cell viability counter screen (AID 720653; active means well fitted curve in the direction sought with a large enough effect in the repeat runs; an effect the other way counts as inactive or inconclusive; further: on the % scale 0 is the no-effect control and ±100 the full control effect). The following applies: ARE-bla HepG2 viability, CellTiter-Glo ATP luminescence, 16 h; stronger effect = lower value. The essentials:
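ARE-bla HepG2 cells (2,000/well) rested 5 hrs at 37C/5% CO2, then exposed to compounds in DMSO for 16 hrs. Viability was read in the same wells as intracellular ATP by luminescence, 30 min at room temperature after reagent addition.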

Assay [5] is described as follows: qHTS assay for cell viability of HEK293 cells (AID 743288). Further: on the % scale 0 is the no-effect control and ±100 the full control effect; nearly all actives have a fitted effect of over 50% in size. Particulars: ATP luminescence (CellTiter-Glo), 18 h, stronger effect = lower value. The essentials:
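Environmental chemicals tested in qHTS format against parental HEK293 cells; 18 h treatment, 37 C; read-out ATP luminescence (CellTiter-Glo), 30 min RT development.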

The nature of assay [6]: qHTS assay for cell viability of the p53RE-bla HCT-116 cell line (AID 743292). Further: on the % scale 0 is the no-effect control and ±100 the full control effect; nearly all actives have a fitted effect of over 55% in size. An outline of the steps: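 ATP-based luminescence, 16 h compound exposure at 37 C, p53RE-bla HCT-116 cells at 4,000/well.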
A short description of assay [7]: qHTS assay for small molecule antagonists of the retinoid-related orphan receptor gamma (ROR-gamma) signaling pathway - cell viability counter screen (AID 720652; active means well fitted curve in the direction sought with a large enough effect in the repeat runs; an effect the other way counts as inactive or inconclusive;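 further: CHO reporter cells with doxycycline-induced ROR-gamma expression; series mostly up to about 92 µM; compound exposure lasted 16 hr before ATP read; on the % scale 0 is the no-effect control and ±100 the full control effect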). An outline of the steps:
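CHO cells carrying TET-inducible ROR and RORE-luciferase reporter, plated 5 hr, then dosed with compound plus doxycycline. After 16 hr at 37 C, viability read as intracellular ATP by CellTiter-Glo luminescence.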

Regarding `Cc1ccccc1OCC(O)CO` (stereo not drawn), in assay [1], the max response was -6.04%. In addition, the Potency entry in assay [2] was “inactive”.
Regarding `CCc1cc(Cl)c(OC)c(C(=O)NC[C@@H]2CCCN2CC)c1O`, the max response in assay [1] was -8.19% and -10.7% and 19.5%. In addition, the Potency result in assay [2] is “inactive”.
For the compound `CCCCCCCCCCCCCCCC(=O)O`, the call in assay [3] and in assay [6] was inactive. Moreover, the max response in assay [4] is -12.5%; in assay [1], 2.07%; in assay [5], -2.84%. For the same compound, in assay [2], the Potency entry is “inactive”.
As to `Cc1c(-c2ccccc2)oc2c(C(=O)OCCN3CCCCC3)cccc2c1=O`, the max response in assay [1] was 3.61%. Also, the Potency entry in assay [2] is “inactive”.
Take `Oc1ccc(Cl)cc1Cc1cc(Cl)ccc1O`: the result in assay [7] and in assay [6] was inactive. The max response in assay [1] was 0.972%. Further, the Potency result in assay [2] is “inactive”.
Take `NCCNc1cccc2ccccc12`: the result in assay [3] and in assay [6] was inactive. The max response in assay [4] was -8.07% and -42.5%; in assay [5], -10.4% and -20.5%. Also, the Potency result in assay [2] is “inactive”.
As to `O=S(=O)(O)c1ccc(O)cc1`, in assay [1], the max response was 19.1%. The Potency entry in assay [2] was “inactive”.
In the case of `C[C@@H](O)[C@H]1C(=O)N2C(C(=O)O)=C(S[C@@H]3CN[C@H](CNS(N)(=O)=O)C3)[C@H](C)[C@H]12`, the max response in assay [1] is 13.8%. For the same compound, the Potency result in assay [2] is “inactive”.
Consider `CC[N+](C)(CC)CCOC(=O)C(O)(c1ccccc1)C1CCCCC1` (stereo not drawn), for which the max response in assay [1] is -1.51%. The Potency result in assay [2] was “inactive”.
In the case of `CC(=O)OC[C@H]1O[C@@H](n2ncc(=O)[nH]c2=O)[C@H](OC(C)=O)[C@@H]1OC(C)=O`, in assay [1], the max response was 13.3%. Also, in assay [2], the Potency result was “inactive”.
For `CC(=O)Nc1ncc([N+](=O)[O-])s1`, in that order: -10.1% and “inactive”.
In the case of `NC1CCN(c2nc3c(cc2F)c(=O)c(C(=O)O)cn3-c2ccc(F)cc2F)C1` (stereo not drawn), in assay [1], the max response is -5.91%. In addition, the Potency result in assay [2] was “inactive”.
